Hits are enriched below; roughly 7.6% of the tested compounds scored in any of these assays.
KB-3-1 cytotox: qHTS assay for MDR1-selective chemotherapeutics: Primary screen using the parental adenocarcinoma cell KB-3-1. KB-3-1 viability, CellTiter-Glo ATP luminescence, 72 h. Potency, µM (series often up to 46.1 µM), hits mostly cytotoxic. 400,000 tested, 1.4% active; also: potency is read from the fitted curve at half-maximal effect; % is scaled to controls: 0 for no effect and ±100 for the full control effect; nearly all actives have a fitted effect of over 60% in size
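KB-3-1 cells, DMEM (no phenol red) + 10% FBS; compound by pin transfer, 72 h, 37 °C. Readout: CellTiter-Glo luminescence after 10 min. Data normalized, curve-fitted.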
SW480 rerep: A quantitative high throughput screen for small molecules that induce DNA re-replication in SW480 colon adenocarcinoma cells. SW480 DNA re-replication, Hoechst DNA content imaging, 48 h. Potency, µM (highest dose often 46.1 µM), without a hit: top-dose re-replication activation, hits mostly activators. 340,000 tested, 1.8% active; also: potency is read from the fitted curve at half-maximal effect; % of control where 0% means no effect; nearly all actives have a fitted effect of over 55% in size
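Hoechst fluorescence of nuclei (405 nm excitation, 500-530 nm emission) measured by plate-scanning imager after 48 hr compound exposure at 37 C; re-replication scored as increased number of nuclei with elevated intensity.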
KCNH2 3.1 block: qHTS for Inhibitors of KCHN2 3.1: Mutant qHTS; Potassium voltage-gated channel subfamily H member 2, brain isoform KCNH2 3.1 (human); U2OS KCNH2 3.1, thallium flux FluxOr; active compounds read low; activity change, % (tested at about 1.8 µM); 340,000 tested, 0.95% active; AID 720553, 2013;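 active = maximum activity change below -70%; inconclusive = maximum activity change from -70% to -50%; inactive = maximum activity change above -50%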;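 also: thallium influx rate constant from kinetic fluorescence after stimulation buffer; % is scaled to controls: 0 for no effect and ±100 for the full control effect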
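Steps: virus added to U2OS suspension (4 h, RT, dark); medium with 10% FBS added, cells plated, 37 C overnight; FluxOr/Red40 loading buffer 45 min RT; stimulation buffer, 2 min kinetic read; rate constant normalized.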
KB-V1 cytotox: qHTS assay for MDR1-selective chemotherapeutics: Primary screen using the drug-selected MDR subline cells KB-V1; Potency, µM (top dose mostly 46.1 µM), actives largely listed as cytotoxic; AID 1347076, 2019; KB-V1 MDR cells viability, CellTiter-Glo, 72 h; 400,000 tested, 3.4% active; also: potency is read from the fitted curve at half-maximal effect; % is scaled to controls: 0 for no effect and ±100 for the full control effect; nearly all actives have a fitted effect of over 60% in size
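In this primary screen, KB-V1 cells overexpressing P-gp are incubated with library compounds (lowest to highest concentration) for 72 h at 37 degrees C before a luminescent ATP viability read.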
MCF10A rereplic: A quantitative high throughput screen for small molecules that induce DNA re-replication in MCF 10a normal breast cells; MCF 10A DNA re-replication, Hoechst nuclear intensity, 48 h; Potency, µM (series often up to 46.1 µM), without a hit: top-dose activity, positive = re-replication, hits mostly activators; 350,000 tested, 2.9% active; also: potency is read from the fitted curve at half-maximal effect; % of control where 0% means no effect; nearly all actives have a fitted effect of over 50% in size
hERG WT inh: qHTS for Inhibitors of KCHN2 3.1: Wildtype qHTS | Voltage-gated inwardly rectifying potassium channel KCNH2 (Homo sapiens), Q12809 | AID 720551, 2013 | 340,000 tested, 0.37% active | activity change, % at 1.84 µM | U2OS, BacMam KCNH2, thallium flux FluxOr; active compounds read low;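 active = maximum activity change below -70%; inconclusive = maximum activity change between -70% and -50%; inactive = maximum activity change above -50%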; also: % is scaled to controls: 0 for no effect and ±100 for the full control effect
Target sequence (Q12809 whole entry, looked up): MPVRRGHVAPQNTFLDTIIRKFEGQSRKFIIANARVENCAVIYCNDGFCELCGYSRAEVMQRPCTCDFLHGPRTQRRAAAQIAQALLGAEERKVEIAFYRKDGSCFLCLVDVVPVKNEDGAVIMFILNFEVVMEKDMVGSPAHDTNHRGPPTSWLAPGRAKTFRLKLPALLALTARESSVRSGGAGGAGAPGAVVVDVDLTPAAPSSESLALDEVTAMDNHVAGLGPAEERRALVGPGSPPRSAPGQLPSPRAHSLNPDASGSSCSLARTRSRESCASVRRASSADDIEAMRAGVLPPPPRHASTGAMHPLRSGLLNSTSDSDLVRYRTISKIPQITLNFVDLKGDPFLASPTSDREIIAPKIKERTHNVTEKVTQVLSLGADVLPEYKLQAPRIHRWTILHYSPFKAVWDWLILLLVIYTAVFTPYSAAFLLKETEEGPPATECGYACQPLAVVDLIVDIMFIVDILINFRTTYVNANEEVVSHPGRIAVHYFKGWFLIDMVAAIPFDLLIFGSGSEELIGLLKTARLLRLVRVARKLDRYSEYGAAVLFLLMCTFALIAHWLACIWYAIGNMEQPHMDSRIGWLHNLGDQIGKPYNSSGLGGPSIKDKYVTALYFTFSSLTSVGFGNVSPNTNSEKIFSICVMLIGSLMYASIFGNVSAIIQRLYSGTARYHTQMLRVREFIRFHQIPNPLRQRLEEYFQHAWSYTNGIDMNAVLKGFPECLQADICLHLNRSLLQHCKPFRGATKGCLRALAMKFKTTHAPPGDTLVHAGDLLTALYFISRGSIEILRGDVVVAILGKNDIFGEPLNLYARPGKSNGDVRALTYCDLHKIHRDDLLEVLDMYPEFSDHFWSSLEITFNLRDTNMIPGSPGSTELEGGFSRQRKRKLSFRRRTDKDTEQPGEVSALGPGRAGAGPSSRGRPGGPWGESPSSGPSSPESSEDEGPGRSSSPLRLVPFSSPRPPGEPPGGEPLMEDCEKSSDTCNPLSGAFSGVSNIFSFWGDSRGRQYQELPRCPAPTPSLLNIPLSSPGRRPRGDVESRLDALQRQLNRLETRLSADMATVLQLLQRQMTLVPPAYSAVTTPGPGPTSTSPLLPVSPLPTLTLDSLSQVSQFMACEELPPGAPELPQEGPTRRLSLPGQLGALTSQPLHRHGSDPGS
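U2OS cells transduced with wild-type KCNH2 virus are loaded with FluxOr dye for 45 min, and thallium flux is measured in kinetic reads before and after stimulation buffer. Rate constants are normalized to DMSO controls.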
Starred values were filed as active, the others as inactive; i = inactive; ? = inconclusive; nt = not tested or not shown; [ ] = another dose, or the depositor's remark. Unless noted, calls follow the shape of the dose curve; as a rule, active = well fitted curve in the direction sought with a large enough effect; inconclusive = small, poorly fitted or top-dose-only effect, or another doubt; inactive = no such curve, though single readings can be large; an effect the other way counts as inactive or inconclusive.

SMILES	KB-3-1 cytotox	SW480 rerep	KCNH2 3.1 block	KB-V1 cytotox	MCF10A rereplic	hERG WT inh
N#Cc1cc(O)c(-n2nnc3ccccc32)cc1C#N	i	-12%	4	i	16%	8
CCC(C)(C)NC(=O)CN(C(=O)c1snc(C(N)=O)c1N)c1ccc2nc(C)sc2c1	i	2%	-8	i	-6%	4
O=C(NNc1c2ccccc2nc2ccccc12)c1ccc(O)cc1	i	6%	18	i	-4%	1
COc1ccccc1N1CCN(S(=O)(=O)c2ccc(-n3cnnn3)cc2)CC1	i	-7%	6	i	-7%	8
O=C(CC1C[C@H](C(=O)N2CCCCC2)[C@@]2(CCc3ccccc3)c3[nH]c4ccccc4c3CCN2C1=O)NCCc1ccccn1 (stereo partly specified)	?	-54%[9.22 µM]	-38	12µM*	24%	-2
Cc1ccc(-n2nc3ccc(NC(=O)c4ccco4)cc3n2)cc1	i	1%	6	i	11%	-9
CCOC(=O)[C@]12CCCC=C1N(Cc1ccc3c(c1)OCO3)C(=O)[C@H](CC(=O)NCc1ccc(OC)c(OC)c1)C2	i	nt	nt	i	nt	nt
CN(C)c1ccc(/C=C2\CCC/C(=C\c3ccccc3)C2=O)cc1	i	15%	2	18µM*	18µM*	-2
COc1cc(/C=C/C(=O)N2CCN(C(=O)/C=C/c3cc(OC)c(OC)c(OC)c3)CC2)cc(OC)c1OC	i	-1%	-2	i	1%	0
COc1ccccc1CNC(=O)c1oc2ccc(S(=O)(=O)N3CCCCC3)cc2c1C	i	nt	nt	i	nt	nt
COc1ccc2c(ccc[n+]2[O-])c1	i	-12%	-2	i	-3%	-4
O=C(OCC(=O)N1CCN(C(=O)c2ccco2)CC1)c1cc(-c2ccccc2)nc2ccccc12	i	7%	-11	i	?	21
CC(c1ccc(N(C)C)cc1)c1ccnc2ccccc12 (stereo unspecified)	?	nt	nt	i	nt	nt
Cc1cc(-c2nn(-c3ccccc3F)cc2CN2CCN(c3ccncc3)CC2)c(C)s1	i	?	-136*	i	?	-137*
O=C(CCNC(=O)C1CCN(S(=O)(=O)c2ccc(F)cc2)CC1)NCc1ccccn1	i	nt	-6	i	nt	-5
Cc1nc(N2CCN(c3ccccn3)CC2)c2c(C)c(C(=O)Nc3c(C)cc(Br)cc3C)sc2n1	i	?	-80*	i	10%	1
COC(=O)C[C@H]1C=C[C@@H](NC(=O)Cc2cccnc2)[C@@H](CO)O1	i	nt	nt	i	nt	nt
Cc1cc(C)cc(OCC(=O)Nc2ccc3c(c2)OCO3)c1	i	-4%	0	i	1%	i
Cc1cccc(NC2=C(NC(=O)c3ccccc3)C(=O)c3ccccc3C2=O)c1	i	18µM*	-18	15µM*	?	6
O=C(/C=C/c1c(Cl)cccc1Cl)NCCCn1ccnc1	i	?	-7	i	23µM*	-3
Cn1cnc([N+](=O)[O-])c1S(=O)(=O)Oc1ccc(Cl)cc1	?	5.8µM*	-20	?	6.5µM*	-1
CN(C)CCCN1C(=O)c2cccc3c(Br)ccc(c23)C1=O	?	?	5	?	7.3µM*	-8
O=c1[nH]c2cc3c(cc2cc1C(c1nnnn1Cc1ccccc1)N1CCCc2ccccc21)OCO3 (stereo unspecified)	?	17%	6	i	3.7µM*	-2
Nc1ccc[n+](CC(=O)c2ccc(F)cc2)c1	?	nt	nt	i	nt	nt
O=C(C(=O)c1cc(Br)ccc1O)c1cc(Br)ccc1O	23µM*	?	-12	?	2.6µM*	-11
SMILES	KB-3-1 cytotox	SW480 rerep	KCNH2 3.1 block	KB-V1 cytotox	MCF10A rereplic	hERG WT inh
Cc1cc(C)cc(NC(=S)Nc2cccc3cnccc23)c1	i	0%	-2	i	?	-228*
COc1ccc(CCNC(=O)CCc2c(C)c3ccc(O)c(C)c3oc2=O)cc1	i	nt	nt	i	nt	nt
O=C(N=Nc1c(O)[nH]c2ccccc12)c1ccc(CN2CCOCC2)cc1	i	16%	-5	i	8%	-9
CC(=O)N1CCN(CC(=O)Nc2ccccc2Sc2ccc(Cl)cc2)CC1	?	2%	-3	5.8µM*	9%	3
COc1ccc(C2c3[nH]c4ccc(OC)cc4c3CCN2C(=O)Nc2ccccc2)cc1 (stereo unspecified)	10µM*	nt	nt	?	nt	nt
COc1ccc(Cn2c(=O)oc3ccccc32)cc1OC	?	nt	14	21µM*	nt	2
CCOC(=O)C1(CCOc2ccccc2)CCN(CCCn2cccn2)CC1	i	10%	-88*	i	9%	-38
Cc1ccccc1NC(=O)Cc1nc(COC(=O)Cc2cccc(C(F)(F)F)c2)cs1	i	nt	9	i	nt	23
O=c1c2c3nc4ccccc4nc3n(/N=C/c3ccco3)c2ncn1CCC1=CCCCC1	i	?	3	i	?	-2
Cc1nn(CCC(=O)NNC(=S)NCC(C)C)c(C)c1Br	i	3.7µM*	-3	i	-4%	-13
CC(/C=C/c1ccco1)=N\NC(=O)C(O)c1ccccc1 (stereo unspecified)	i	0%	-7	i	23µM*	2
Cc1cccc(/C=N/NC(=O)C[n+]2ccccc2)c1	i	2%	17	i	0%	3
COc1cccc(CNC(=O)CCCn2nc(C)c3sc4ccccc4c3c2=O)c1	i	nt	nt	i	nt	nt
COc1ccc(C(=O)c2ccc(Cl)cc2)c2ccccc12	?	?	-9	?	9.2µM*	-4
COc1ccc(-c2nc(CCl)cs2)cc1OC	i	-5%	1	?	-3%	0
O=C(Nc1cnn(Cc2ccc(F)cc2)c1)c1noc2c1CCCC2	?	26%	5	i	4.6µM*	-3
CC1(C(=O)NC2CCCCCC2)CCC(=O)N1Cc1ccc2c(c1)OCO2 (stereo unspecified)	i	20%	-2	21µM*	1%	3
CCc1c(C)sc2nc(C(C)C)nc(SCC(=O)N3CCc4ccccc4C3)c12	i	1%	-10	i	0%	-8
COc1ccc(-c2nc(-c3ccc(O)cc3O)cs2)cc1OC	i	?	0	?	21µM*	-4

Screens from PubChem BioAssay.
